# Screening results (PubChem)
# A selection: hits, their analogues and other compounds. The true share with any hit is near 4.1%.
# Rv3671c inh: inhibits the M. tuberculosis serine protease Rv3671c | inhibition, % at 5.96 µM | hit rate 0.048% among 320,000 | AID 2606; in the data active means inhibition above about 38%;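 further: extracellular domain of Rv3671c used as enzyme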
# BH1578 lux ind: inducers of Vibrio cholerae quorum light production without autoinducers; V. cholerae BH1578 lux reporter, luminescence, 6 h; activation, % at 18.7 µM; hit rate 0.16% among 350,000; AID 588436; in the data active means activation mostly above about 9.7%, no sharp cut-off
# UGM FP inh: blocks M. tuberculosis UGM enzyme | P9WIQ1 | purified UGM, fluorescence polarization probe displacement | inhibition, % at 10 µM | hit rate 0.06% among 320,000 | AID 504406; in the data active means inhibition above about 10%, passing the limit was not always enough
# Target sequence (P9WIQ1 whole entry, looked up): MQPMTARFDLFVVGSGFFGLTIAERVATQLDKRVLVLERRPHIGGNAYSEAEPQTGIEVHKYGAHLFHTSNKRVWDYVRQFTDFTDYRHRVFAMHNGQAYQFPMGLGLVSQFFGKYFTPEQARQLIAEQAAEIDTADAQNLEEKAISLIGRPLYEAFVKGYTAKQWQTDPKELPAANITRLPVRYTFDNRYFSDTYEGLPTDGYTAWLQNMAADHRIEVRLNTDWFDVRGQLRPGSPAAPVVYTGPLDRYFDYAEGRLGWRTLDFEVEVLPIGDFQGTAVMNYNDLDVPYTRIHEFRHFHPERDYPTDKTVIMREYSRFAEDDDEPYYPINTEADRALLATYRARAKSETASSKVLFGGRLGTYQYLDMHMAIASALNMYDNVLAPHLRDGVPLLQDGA
# GDH-TPI counter: GDH-TPI coupled enzyme inhibition counter-screen | GDH-TPI coupled enzyme counterscreen, NADH absorbance | inhibition, % at 4.8 µM | hit rate 1.2% among 360,000 | AID 588335; in the data active means inhibition above about 30%
# Mtb FBA inh: Mtb fructose-bisphosphate aldolase inhibition; purified M. tuberculosis FBA, fluorescence read-out; hit rate 2.3% among 360,000; inhibition, % at 1 µM; P9WQA3; in the data active means inhibition above about 27%
# RecA splice inh: inhibitors of M. tuberculosis RecA intein splicing; P9WHJ3; cell-free RecA intein splicing, fluorescence; inhibition, % (no concentration beside the values); hit rate 0.75% among 290,000; AID 2221; in the data active means inhibition above about 30%
# A number is an active result; i = inactive; nt = no result shown; + = active, no number.
SMILES,Rv3671c inh,BH1578 lux ind,UGM FP inh,GDH-TPI counter,Mtb FBA inh,RecA splice inh
Cc1cc(C)c(S(=O)(=O)Nc2ccc(N(C)C)cc2)c(C)c1-n1cnnn1,i,i,i,i,i,i
CCOc1ccc(CN(C)C(=O)CCl)cc1,i,i,i,i,i,55
Cc1ccc(C(=O)COC(=O)COc2ccc(C)c(C)c2)cc1,nt,i,i,i,i,i
OC(Cc1ccncc1)c1ccccc1Cl (centres undefined),nt,nt,nt,i,i,nt
Cc1ccc(-c2c(C(=O)N/N=C/c3c[nH]c4ccccc34)nnn2-c2nonc2N)cc1,i,i,i,47,i,i
CCOC(=O)Cn1c(C)c(Br)c(COC)c(C#N)c1=O,i,i,i,i,i,nt
CC(C)(C)OC(=O)N/N=C/c1ccc(N2CCOCC2)s1,i,i,i,35,i,i
Cc1ccc(/C=c2\sc3nc(-c4ccco4)nn3c2=O)o1,i,i,i,40,i,i
O=c1[nH]c2ccccc2nc1-c1ccc(Cl)cc1,i,i,i,38,i,i
O=c1c2oc3ccccc3c2[nH]c(=S)n1-c1ccc(F)cc1,i,i,i,33,i,i
Cc1cc(NC(=O)C(C)Oc2ccc(C(C)(C)C)cc2)no1 (centres undefined),i,i,i,i,i,i
COCCCn1c(N)c(C(=O)NCc2ccco2)c2nc3ccccc3nc21,i,nt,i,nt,nt,i
O=Nc1c(O)n(Cc2ccccc2)c2ccccc12,i,80.9,i,i,i,i
CCCc1cc(=O)n2[nH]c(C)c(-c3ccccc3OC)c2n1,nt,i,nt,i,i,nt
C=CCN1N=C(/C=C/c2ccc(OC)cc2)CCC1=O,i,i,i,34,i,i
Cn1nc([N+](=O)[O-])nc1Sc1nnc(-c2ccccc2)o1,i,i,i,i,i,31.7
CCOc1cc(/C=N/NC(=O)C(=O)N/N=C/c2ccc(O)c(OCC)c2)ccc1O,i,i,i,51.2,i,i
CCOC(=O)c1ccc(NC2=CC(=O)CC(c3ccco3)C2)cc1 (centres undefined),i,i,i,60,i,i
Cc1ccc(C(C)C)c(OCC(=O)NNCC(=O)Nc2cccc(F)c2)c1,i,i,i,i,i,nt
Cc1cccc(C)c1NC(=O)COC(=O)COc1ccc2c(C)cc(=O)oc2c1,i,i,i,i,i,i
Cc1cc(C)c2c3c(sc2n1)C(c1cccc(F)c1)C(C#N)=C(N)O3 (centres undefined),i,i,i,i,64,nt
COc1ccc(S(=O)(=O)N2CCCCCC2)cc1NC(=O)Cc1cccc(C(F)(F)F)c1,nt,i,nt,i,i,nt
CCOC(=O)c1cc2c(nc1N)CC(C)(C)OC2,i,i,i,i,163.7,i
Cc1ccccc1N(C=O)c1ccccc1C,nt,i,nt,i,i,nt
O=C(N/N=C/c1ccc2c(c1)OCO2)c1cccs1,i,i,i,34.6,i,i
SMILES,Rv3671c inh,BH1578 lux ind,UGM FP inh,GDH-TPI counter,Mtb FBA inh,RecA splice inh
Cc1cccn2c(=O)c3cc(C(=O)NCC4CCCO4)c(=N)n(C4CCCCC4)c3nc12 (centres undefined),i,i,i,i,+,nt
COC(=O)Cc1cc(=O)oc2cc(O)ccc12,i,i,i,i,+,i
CC(Oc1ccc2c(c1)oc(=O)c1ccccc12)C(=O)NCC1CCC(C(=O)O)CC1 (centres undefined),i,i,i,i,129,i
N=c1nc(-c2ccccc2)ccn1O,i,i,i,39,i,i
O=[N+]([O-])c1cc(/C=N/O)ccc1N1CCCC1,i,i,i,i,i,i
COc1ccc(/C=C/C(=O)NCC(c2ccc(F)cc2)N2CCOCC2)cc1OC (centres undefined),i,i,i,34.8,i,i
Cc1cc(C(=O)NC2CC(C)(C)Cc3c2cnn3-c2cccc(F)c2)n(C)n1 (centres undefined),i,nt,i,i,i,i
Cc1cccc(CN2C(=O)N/C(=C/c3cc(C)n(-c4cc(C)ccn4)c3C)C2=O)c1,i,i,i,31,i,i
COC(C)c1oc2c(C)c3oc(=O)cc(C)c3cc2c1C (centres undefined),i,i,i,i,i,i
COc1cccc(N2C(=NC(=O)C3CCCCC3)SC3CS(=O)(=O)CC32)c1 (centres undefined),i,i,i,i,i,i
Cn1cc(/C=C(\NC(=O)c2ccccc2Cl)C(=O)NCCCN2CCOCC2)c2ccccc21,i,i,i,34,i,i
NC(=O)Cc1ccc(C(=O)c2ccccc2)s1,i,i,i,i,i,i
CCOc1ccc(NC(=O)CN(C)C(=O)c2c(-c3ccccc3Cl)noc2C)cc1OCC,i,i,i,i,i,i
CN1CCc2c(sc3c2C(=O)NC(/C=C/c2ccco2)N3)C1 (centres undefined),i,i,i,36.7,i,i
CCOc1ccc(Br)cc1S(=O)(=O)Nc1cccc(S(=O)(=O)N2CCOCC2)c1,nt,i,nt,i,i,nt
CC(C)[C@H](NC(=O)C1CCN(S(=O)(=O)c2ccccc2)CC1)C(=O)NCc1ccc(F)cc1,i,i,i,i,i,i
Cc1c(C2(O)CCCCC2)[nH]c2cnccc12,i,i,i,i,127.2,nt
COc1ccc(Cc2nc3ccc(C(=O)N(C)Cc4nccn4C)cc3o2)cc1,nt,i,nt,i,i,nt
N=c1c(C(=O)NCc2ccc(F)cc2)cc2c(=O)n3ccccc3nc2n1CCCN1CCOCC1,i,i,i,i,113,nt
CCOC(=O)C1=C(N)N(c2ccccc2)C(=O)C1,i,i,i,i,i,i
O=C(Nc1ccc2nc(-c3cccs3)[nH]c2c1)c1ccco1,i,i,i,36,i,i
COc1ccccc1[C@H]1C(c2cccc(Cl)c2)=NN(c2ccccc2)[C@@H]1CO,nt,i,nt,i,46.3,nt
CCOc1cc(N2CCOCC2)c(OCC)cc1NC(=O)COC(=O)c1ccc(OC)c([N+](=O)[O-])c1,nt,i,nt,i,i,nt
COc1c(CC=C(C)C)c(O)cc2oc(=O)c3c4ccc(O)cc4oc3c12,i,i,i,i,142,i
CC1(CC(=O)N/N=C/c2cc(Br)c(O)cc2O)OCCO1,i,i,i,48,i,i
SMILES,Rv3671c inh,BH1578 lux ind,UGM FP inh,GDH-TPI counter,Mtb FBA inh,RecA splice inh
O=C(Nc1ccccc1)C1CCCN1/C=C/C(=O)C(F)(F)F (centres undefined),i,i,i,44,i,i
Cc1cccc(OCC(=O)OCC(=O)N2CCN(C(=O)c3ccco3)CC2)c1C,i,i,i,i,i,i
COc1ccc(/C=C/C(=O)Nc2cccc(S(=O)(=O)NC3=NCCCCC3)c2)cc1OC,i,i,i,35,i,nt
Cc1nc2nc[nH]c2cc1Br,i,i,i,i,i,i
COc1ccc2c(c1)c(=O)oc1cc(OC(C(=O)O)c3ccccc3)ccc12 (centres undefined),i,i,i,i,+,i
CN(C)c1ccc(CC(=O)N2CCCC(c3cc(C(=O)Nc4ccc(F)c(Cl)c4)no3)C2)cc1 (centres undefined),nt,i,nt,i,i,nt
CCCCc1cc(=O)oc2cc(C)cc(O)c12,i,i,i,i,i,i
Cn1nnc(NC(=S)NC(=O)c2cc(Cl)ccc2Cl)n1,i,i,i,i,i,i
